In ChEMBL document CHEMBL2218924, “A broad activity screen in support of a chemogenomic map for kinase signalling research and drug discovery” (Biochem J, 2013):

How the values were obtained:
[1] = target: Ribosomal protein S6 kinase beta-1 (Homo sapiens) (UniProt P23443); details: at 1 µM
[2] = target: Ribosomal protein S6 kinase beta-1 (Homo sapiens) (UniProt P23443); details: at 10 µM
[3] = target: Serine/threonine-protein kinase Nek6 (Homo sapiens) (UniProt Q9HC98); details: at 1 µM
[4] = target: Serine/threonine-protein kinase Nek6 (Homo sapiens) (UniProt Q9HC98); details: at 10 µM
[5] = target: Serine/threonine-protein kinase Nek7 (Homo sapiens) (UniProt Q8TDX7); details: at 1 µM
Sequence of Serine/threonine-protein kinase Nek7 (Homo sapiens) (Q8TDX7 whole entry, looked up): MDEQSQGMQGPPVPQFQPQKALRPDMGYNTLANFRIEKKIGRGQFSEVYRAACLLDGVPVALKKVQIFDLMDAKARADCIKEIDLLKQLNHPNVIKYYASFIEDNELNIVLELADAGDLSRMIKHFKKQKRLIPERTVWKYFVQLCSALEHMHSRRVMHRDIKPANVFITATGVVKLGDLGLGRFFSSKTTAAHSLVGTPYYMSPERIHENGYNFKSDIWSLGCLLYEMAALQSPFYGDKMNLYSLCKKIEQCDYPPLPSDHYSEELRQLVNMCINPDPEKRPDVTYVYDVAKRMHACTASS

[6] = target: Serine/threonine-protein kinase Nek7 (Homo sapiens) (UniProt Q8TDX7); details: at 10 µM
[7] = target: T1, Serine/threonine-protein kinase NLK (Homo sapiens) (UniProt Q9UBE8); details: at 1 µM
T1 sequence (whole entry): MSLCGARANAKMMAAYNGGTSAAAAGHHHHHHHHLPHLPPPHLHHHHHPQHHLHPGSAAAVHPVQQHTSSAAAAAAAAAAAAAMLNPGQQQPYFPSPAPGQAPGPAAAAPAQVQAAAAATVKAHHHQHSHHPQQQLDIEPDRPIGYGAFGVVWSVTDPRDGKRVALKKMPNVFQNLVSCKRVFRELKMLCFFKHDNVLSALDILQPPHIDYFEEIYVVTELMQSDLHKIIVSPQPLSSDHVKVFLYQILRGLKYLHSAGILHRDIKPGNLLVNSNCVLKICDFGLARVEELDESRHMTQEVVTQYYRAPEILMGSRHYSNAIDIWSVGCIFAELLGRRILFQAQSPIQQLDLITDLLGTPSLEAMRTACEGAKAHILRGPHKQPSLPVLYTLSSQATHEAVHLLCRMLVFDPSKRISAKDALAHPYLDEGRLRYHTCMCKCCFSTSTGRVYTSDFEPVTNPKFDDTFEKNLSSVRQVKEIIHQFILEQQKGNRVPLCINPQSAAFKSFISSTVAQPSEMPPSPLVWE

[8] = target: T1, Serine/threonine-protein kinase NLK (Homo sapiens); details: at 10 µM
[9] = target: Serine/threonine-protein kinase PAK 2 (Homo sapiens) (UniProt Q13177); details: at 1 µM
[10] = target: Serine/threonine-protein kinase PAK 2 (Homo sapiens) (UniProt Q13177); details: at 10 µM
[11] = target: Serine/threonine-protein kinase PAK 4 (Homo sapiens) (UniProt O96013); details: at 1 µM
Sequence of Serine/threonine-protein kinase PAK 4 (Homo sapiens) (O96013 whole entry, looked up): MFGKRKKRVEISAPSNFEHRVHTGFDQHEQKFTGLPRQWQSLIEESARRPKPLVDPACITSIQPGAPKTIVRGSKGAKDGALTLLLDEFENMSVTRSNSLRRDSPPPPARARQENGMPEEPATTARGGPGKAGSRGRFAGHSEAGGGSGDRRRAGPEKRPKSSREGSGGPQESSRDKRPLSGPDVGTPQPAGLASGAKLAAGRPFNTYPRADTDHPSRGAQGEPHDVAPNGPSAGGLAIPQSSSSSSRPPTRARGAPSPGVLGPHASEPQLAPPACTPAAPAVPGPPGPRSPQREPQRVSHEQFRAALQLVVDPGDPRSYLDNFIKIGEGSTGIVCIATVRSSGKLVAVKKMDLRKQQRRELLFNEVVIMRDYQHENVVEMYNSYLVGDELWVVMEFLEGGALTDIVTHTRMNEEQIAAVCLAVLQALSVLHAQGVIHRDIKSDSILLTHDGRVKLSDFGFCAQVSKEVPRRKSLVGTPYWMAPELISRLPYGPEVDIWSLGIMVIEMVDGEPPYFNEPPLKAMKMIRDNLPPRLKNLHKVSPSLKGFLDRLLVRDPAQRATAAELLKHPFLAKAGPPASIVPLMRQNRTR

[12] = target: Serine/threonine-protein kinase PAK 4 (Homo sapiens) (UniProt O96013); details: at 10 µM
[13] = target: Serine/threonine-protein kinase PAK 5 (Homo sapiens) (UniProt Q9P286); details: at 1 µM
Sequence of Serine/threonine-protein kinase PAK 5 (Homo sapiens) (Q9P286 whole entry, looked up): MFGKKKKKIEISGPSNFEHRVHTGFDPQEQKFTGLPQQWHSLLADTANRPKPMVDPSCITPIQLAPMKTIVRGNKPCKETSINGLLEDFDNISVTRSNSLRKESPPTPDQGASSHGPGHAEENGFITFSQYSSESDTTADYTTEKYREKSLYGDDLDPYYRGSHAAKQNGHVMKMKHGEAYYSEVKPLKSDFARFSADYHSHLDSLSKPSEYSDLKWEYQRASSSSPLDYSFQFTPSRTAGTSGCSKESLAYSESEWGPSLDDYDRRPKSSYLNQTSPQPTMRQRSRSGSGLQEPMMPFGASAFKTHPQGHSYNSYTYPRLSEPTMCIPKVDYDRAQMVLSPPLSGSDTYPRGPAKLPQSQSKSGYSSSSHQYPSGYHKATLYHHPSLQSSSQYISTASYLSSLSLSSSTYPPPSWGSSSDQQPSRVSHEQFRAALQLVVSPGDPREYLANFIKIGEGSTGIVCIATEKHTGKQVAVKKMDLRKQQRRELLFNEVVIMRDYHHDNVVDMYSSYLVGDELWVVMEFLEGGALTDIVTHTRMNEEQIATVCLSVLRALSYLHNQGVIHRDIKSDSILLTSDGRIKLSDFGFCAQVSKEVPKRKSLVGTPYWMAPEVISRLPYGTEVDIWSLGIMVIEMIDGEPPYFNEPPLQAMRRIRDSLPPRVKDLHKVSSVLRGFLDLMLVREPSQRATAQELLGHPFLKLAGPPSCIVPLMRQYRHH

[14] = target: Serine/threonine-protein kinase PAK 5 (Homo sapiens) (UniProt Q9P286); details: at 10 µM
[15] = target: Serine/threonine-protein kinase PAK 6 (Homo sapiens) (UniProt Q9NQU5); details: at 1 µM
[16] = target: Serine/threonine-protein kinase PAK 6 (Homo sapiens) (UniProt Q9NQU5); details: at 10 µM
[17] = target: PAS domain-containing serine/threonine-protein kinase (Homo sapiens) (UniProt Q96RG2); details: at 10 µM
Sequence of PAS domain-containing serine/threonine-protein kinase (Homo sapiens) (Q96RG2 whole entry, the tested form may be a part): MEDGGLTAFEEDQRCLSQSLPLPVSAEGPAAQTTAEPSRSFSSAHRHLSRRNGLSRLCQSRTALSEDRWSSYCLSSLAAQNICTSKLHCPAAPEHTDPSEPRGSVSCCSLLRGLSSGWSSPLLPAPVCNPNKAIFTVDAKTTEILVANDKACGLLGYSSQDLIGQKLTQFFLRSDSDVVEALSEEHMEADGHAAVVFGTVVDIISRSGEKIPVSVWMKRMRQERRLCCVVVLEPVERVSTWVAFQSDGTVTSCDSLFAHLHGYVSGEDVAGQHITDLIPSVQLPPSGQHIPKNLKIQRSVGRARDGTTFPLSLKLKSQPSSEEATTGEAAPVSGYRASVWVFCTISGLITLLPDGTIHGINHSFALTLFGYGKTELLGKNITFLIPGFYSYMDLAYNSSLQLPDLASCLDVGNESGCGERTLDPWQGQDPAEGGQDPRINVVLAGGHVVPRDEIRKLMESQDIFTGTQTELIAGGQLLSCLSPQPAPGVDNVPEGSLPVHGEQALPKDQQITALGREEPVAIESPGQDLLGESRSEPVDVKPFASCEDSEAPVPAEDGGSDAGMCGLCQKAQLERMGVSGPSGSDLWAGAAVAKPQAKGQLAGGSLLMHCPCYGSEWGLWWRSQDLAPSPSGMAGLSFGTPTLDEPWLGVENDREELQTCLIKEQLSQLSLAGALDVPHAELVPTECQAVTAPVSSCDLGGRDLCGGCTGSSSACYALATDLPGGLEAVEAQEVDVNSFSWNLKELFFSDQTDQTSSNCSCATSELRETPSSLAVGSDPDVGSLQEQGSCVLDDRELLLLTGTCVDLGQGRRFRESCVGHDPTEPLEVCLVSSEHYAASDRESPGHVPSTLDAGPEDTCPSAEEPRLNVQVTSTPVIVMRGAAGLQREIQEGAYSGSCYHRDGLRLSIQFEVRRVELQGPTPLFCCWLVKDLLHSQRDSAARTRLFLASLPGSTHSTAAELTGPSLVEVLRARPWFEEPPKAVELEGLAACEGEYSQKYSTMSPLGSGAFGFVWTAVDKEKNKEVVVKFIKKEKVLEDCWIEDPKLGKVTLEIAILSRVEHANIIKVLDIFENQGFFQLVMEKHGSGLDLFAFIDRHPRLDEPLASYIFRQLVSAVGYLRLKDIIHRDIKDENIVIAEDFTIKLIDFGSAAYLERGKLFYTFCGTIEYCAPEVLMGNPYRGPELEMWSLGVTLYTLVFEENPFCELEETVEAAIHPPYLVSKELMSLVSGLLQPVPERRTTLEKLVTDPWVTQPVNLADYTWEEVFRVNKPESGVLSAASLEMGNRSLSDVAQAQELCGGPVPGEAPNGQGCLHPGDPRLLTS

[18] = target: Activated CDC42 kinase 1 (Homo sapiens) (UniProt Q07912); details: at 1 µM
Sequence of Activated CDC42 kinase 1 (Homo sapiens) (Q07912 whole entry, looked up): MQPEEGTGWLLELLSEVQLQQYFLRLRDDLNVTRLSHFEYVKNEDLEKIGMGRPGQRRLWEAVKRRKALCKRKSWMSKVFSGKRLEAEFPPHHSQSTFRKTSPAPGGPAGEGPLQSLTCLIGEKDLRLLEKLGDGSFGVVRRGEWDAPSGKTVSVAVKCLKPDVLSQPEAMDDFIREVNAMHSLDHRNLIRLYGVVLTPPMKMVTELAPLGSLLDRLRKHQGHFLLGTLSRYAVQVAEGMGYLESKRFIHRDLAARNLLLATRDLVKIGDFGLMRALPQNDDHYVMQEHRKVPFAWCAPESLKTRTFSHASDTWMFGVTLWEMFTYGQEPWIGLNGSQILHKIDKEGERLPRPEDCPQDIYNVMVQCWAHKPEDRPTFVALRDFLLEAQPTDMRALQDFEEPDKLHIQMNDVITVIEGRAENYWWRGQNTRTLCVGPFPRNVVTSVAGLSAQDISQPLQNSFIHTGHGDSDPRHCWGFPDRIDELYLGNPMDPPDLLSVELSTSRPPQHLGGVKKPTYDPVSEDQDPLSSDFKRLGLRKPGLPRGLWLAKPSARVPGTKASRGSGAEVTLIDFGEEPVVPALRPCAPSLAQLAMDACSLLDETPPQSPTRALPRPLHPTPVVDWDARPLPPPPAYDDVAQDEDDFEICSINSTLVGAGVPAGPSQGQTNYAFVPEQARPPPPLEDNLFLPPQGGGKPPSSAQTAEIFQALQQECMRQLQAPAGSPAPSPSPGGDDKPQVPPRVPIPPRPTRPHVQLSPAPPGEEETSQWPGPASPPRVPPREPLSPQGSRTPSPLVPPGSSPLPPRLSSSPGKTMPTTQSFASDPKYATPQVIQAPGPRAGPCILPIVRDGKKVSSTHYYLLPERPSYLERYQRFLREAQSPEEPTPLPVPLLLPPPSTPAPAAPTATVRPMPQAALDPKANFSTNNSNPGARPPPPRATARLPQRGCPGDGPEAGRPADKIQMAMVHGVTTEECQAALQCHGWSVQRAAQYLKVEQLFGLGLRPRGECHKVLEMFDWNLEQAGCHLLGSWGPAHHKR

[19] = target: Activated CDC42 kinase 1 (Homo sapiens) (UniProt Q07912); details: at 10 µM
[20] = target: ALK tyrosine kinase receptor (Homo sapiens) (UniProt Q9UM73); details: at 1 µM

Sequence of Ribosomal protein S6 kinase beta-1 (Homo sapiens) (P23443 whole entry, looked up): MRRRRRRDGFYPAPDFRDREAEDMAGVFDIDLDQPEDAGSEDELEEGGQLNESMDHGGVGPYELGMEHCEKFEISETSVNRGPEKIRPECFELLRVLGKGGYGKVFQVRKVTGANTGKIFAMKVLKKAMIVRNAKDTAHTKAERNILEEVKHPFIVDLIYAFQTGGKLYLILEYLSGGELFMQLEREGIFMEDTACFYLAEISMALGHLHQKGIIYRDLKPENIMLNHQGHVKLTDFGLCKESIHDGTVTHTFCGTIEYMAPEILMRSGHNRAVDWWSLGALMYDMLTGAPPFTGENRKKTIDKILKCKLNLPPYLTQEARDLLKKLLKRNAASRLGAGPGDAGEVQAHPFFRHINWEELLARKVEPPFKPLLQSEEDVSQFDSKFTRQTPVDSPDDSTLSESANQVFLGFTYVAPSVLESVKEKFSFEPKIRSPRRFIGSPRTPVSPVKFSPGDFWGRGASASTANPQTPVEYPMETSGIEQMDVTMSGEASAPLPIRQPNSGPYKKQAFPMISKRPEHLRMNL
Sequence of Serine/threonine-protein kinase Nek6 (Homo sapiens) (Q9HC98 whole entry): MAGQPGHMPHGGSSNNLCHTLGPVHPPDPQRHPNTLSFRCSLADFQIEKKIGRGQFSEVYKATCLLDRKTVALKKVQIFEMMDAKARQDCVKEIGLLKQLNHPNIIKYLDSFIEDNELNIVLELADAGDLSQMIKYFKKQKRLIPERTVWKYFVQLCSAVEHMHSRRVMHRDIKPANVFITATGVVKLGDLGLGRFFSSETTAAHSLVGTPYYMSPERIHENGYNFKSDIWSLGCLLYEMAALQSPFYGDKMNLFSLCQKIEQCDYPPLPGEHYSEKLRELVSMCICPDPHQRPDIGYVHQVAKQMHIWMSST

| SMILES | residual activity [1] [%] | residual activity [2] [%] | residual activity [3] | residual activity [4] [%] | residual activity [5] | residual activity [6] | residual activity [7] [%] | residual activity [8] [%] | residual activity [9] [%] | residual activity [10] [%] | residual activity [11] [%] | residual activity [12] [%] | residual activity [13] [%] | residual activity [14] [%] | residual activity [15] [%] | residual activity [16] [%] | residual activity [17] [%] | residual activity [18] [%] | residual activity [19] [%] | residual activity [20] [%] |
| --- | --- | --- | --- | --- | --- | --- | --- | --- | --- | --- | --- | --- | --- | --- | --- | --- | --- | --- | --- | --- |
| O=c1c2ccccc2[nH]c(=S)n1CCN1CCC(=C(c2ccc(F)cc2)c2ccc(F)cc2)CC1 | 79 | 42 | 99% (inactive) | 107 | 103% (inactive) | 94% (inactive) | 111 | 93 | 103 | 103 | 106 | 99 | 84 | 47 | 82 | 41 | 53 | 83 | 70 | 81 |
| O=C1c2ccccc2-[n+]2ccc3c([nH]c4ccccc43)c21 | 86 | 54 | 109% (inactive) | 104 | – | 101% (inactive) | 86 | 70 | 107 | 94 | 90 | 92 | 82 | 90 | 102 | 84 | 119 | 77 | 55 | 85 |
| N#CCCc1ccc2c(c1)-c1[nH]c3ccc([N+](=O)[O-])cc3c1CC(=O)N2 | – | – | – | – | – | – | – | 64 | 62 | 37 | 13 | 4 | 16 | 7 | 55 | 16 | 52 | 32 | 13 | 73 |
| Oc1ccc(Nc2nc(-c3ccc(Cl)cc3)cs2)cc1 | 119 | 87 | 116% (inactive) | 123 | 110% (inactive) | 106% (inactive) | 110 | 74 | 105 | 106 | 103 | 98 | 106 | 104 | 109 | 103 | 126 | 89 | 80 | 82 |
| Nc1ccc2ncnc(NCCc3ccc(Oc4ccccc4)cc3)c2c1 | 81 | 51 | 105% (inactive) | 120 | 111% (inactive) | 117% (inactive) | 111 | 96 | 103 | 89 | 107 | 87 | 100 | 81 | 95 | 84 | 65 | 81 | 55 | 81 |
| N#Cc1cnc2cnc(NCc3cccnc3)cc2c1Nc1ccc(F)c(Cl)c1 | 1 | -1 | – | – | – | – | 93 | 89 | 103 | 90 | 65 | 18 | 11 | 5 | 2 | 2 | 63 | 3 | 1 | 90 |
| Cc1cncc2cccc(S(=O)(=O)N3CCCN(C(=O)CN)C[C@H]3C)c12 | – | – | 88% (inactive) | – | 88% (inactive) | 98% (inactive) | 90 | 86 | – | 82 | 90 | 85 | 86 | 95 | 88 | 86 | 64 | 69 | 21 | 76 |
| c1ccc(-c2n[nH]cc2-c2ccnc3ccccc23)nc1 | 72 | 58 | – | – | – | – | 72 | 27 | 107 | 88 | 98 | 90 | 92 | 104 | – | – | 82 | 77 | 50 | 85 |
| O=C1Nc2ccccc2/C1=C1/Nc2ccccc2/C1=N\OCCC(O)CO (stereo not given) | 20 | 6 | 113% (inactive) | 113 | 104% (inactive) | – | – | 70 | 80 | 78 | 44 | 12 | 61 | 30 | 81 | 27 | 116 | 14 | 1 | 24 |
| COc1cc2ncc(-c3ccccc3)nc2cc1OC | 63 | 47 | 80% (inactive) | 89 | – | – | 100 | 93 | – | – | – | 93 | – | – | 92 | 74 | 93 | 96 | 56 | – |
| CN(C)CCCn1cc(C2=C(c3c[nH]c4ccccc34)C(=O)NC2=O)c2ccccc21 | 11 | 2 | – | 113 | 117% (inactive) | 121% (inactive) | 127 | 88 | 115 | – | 102 | 75 | 88 | 77 | – | 78 | 18 | 112 | 45 | – |
| O=Nc1c(-c2c(O)[nH]c3ccccc23)[nH]c2ccccc12 | 37 | 13 | 91% (inactive) | 103 | 106% (inactive) | 102% (inactive) | 82 | 67 | 103 | 54 | 55 | 14 | 64 | 33 | 63 | 37 | 76 | 34 | 4 | 52 |
| Cc1cc2ncc(-c3ccccc3)nc2cc1C | 80 | 52 | 104% (inactive) | 102 | 106% (inactive) | 101% (inactive) | 105 | 91 | 97 | 94 | 104 | 88 | – | 92 | 94 | 77 | – | – | 59 | 82 |
| O=c1cc(-c2cccc3c2Sc2ccccc2S3)oc(N2CCOCC2)c1 | 119 | 93 | 108% (inactive) | 122 | 109% (inactive) | 140% (inactive) | 101 | 101 | 113 | 95 | 106 | 96 | 108 | 91 | 89 | 72 | 80 | 89 | 84 | 97 |
| c1ccc(-c2n[nH]c3c2oc2ccccc23)cc1 | – | – | 94% (inactive) | – | 94% (inactive) | – | – | 85 | – | – | 95 | 83 | 83 | 86 | – | – | 77 | 65 | 51 | 84 |
| N#CC(C#N)=C(N)/C(C#N)=C/c1ccc(O)cc1 | 66 | 77 | – | – | – | – | – | – | 88 | 97 | 98 | 91 | – | – | 100 | 87 | 65 | 84 | 70 | 88 |
| O=C1Nc2cc(Br)ccc2/C1=C1/Nc2ccccc2/C1=N\O | 30 | 29 | 108% (inactive) | 106 | 102% (inactive) | 85% (inactive) | 79 | 85 | 75 | 88 | 30 | 25 | 39 | 55 | 51 | 21 | 115 | 14 | 2 | 35 |
| COc1cc2ncnc(Nc3ccc(NC(=O)c4ccccc4)cc3)c2cc1OC | 67 | 38 | 103% (inactive) | – | – | 86% (inactive) | – | 97 | – | 89 | 101 | 103 | 89 | 68 | 108 | 92 | 67 | 13 | 1 | 107 |
| O=C1NC(=O)c2cc(Nc3ccc(F)cc3)c(Nc3ccc(F)cc3)cc21 | 81 | 101 | 112% (inactive) | 111 | 98% (inactive) | 98% (inactive) | 92 | 80 | 107 | 79 | 89 | 74 | 98 | 66 | 100 | 64 | 51 | 79 | 34 | 84 |
